SNCA expr inh: SNCA gene expression inhibition | HEK-293 SNCA-luciferase knock-in, luminescence, 24 h | Potency, µM (series often up to 57.2 µM), actives largely listed as inhibitors | actives 0.17% (n = 140,000); further: nearly all actives have a fitted effect of over 45% in size
IP6K1 inh: IP6K1 kinase inhibition | IP6K1 kinase, ADP-Glo luminescence, 2 h; active compounds read low | Q92551 | activity change, % (series mostly up to about 58 µM) | actives 0.81% (n = 140,000); in the data active means activity change below about -25%
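ADP-Glo luminescence measures ADP made by human IP6K1 during a 2 h RT reaction with ATP/IP6 (mix at 1.3 mM/130 uM); top library doses 57.5 and 19.1 uM final.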
SNCA viab count: reduces viability of HEK-293 SNCA reporter cells; HEK-293-SNCA-luc viability, GF-AFC fluorescence, 24 h; actives 0.12% (n = 150,000); AID 1671193; Potency, µM (top dose mostly 57.1 µM), usual class: cytotoxic; further: nearly all actives have a fitted effect of over 30% in size
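Cytotoxicity counterscreen: after 24 h compound treatment of genome-edited SNCA-luciferase HEK-293 cells, live-cell protease substrate GF-AFC read by fluorescence after 30 min; activity scaled between DMSO (0%) and medium-only (-100%), curves Hill-fitted.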
KDM5B inhibitor: KDM5B demethylase inhibition. Q9UGL1. KDM5B demethylase, FDH-coupled NADH fluorescence (FDH is formaldehyde dehydrogenase). Potency, µM (series often up to 57.7 µM), most hits filed as inhibitors. actives 2.6% (n = 220,000); further: nearly all actives have a fitted effect of over 70% in size
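qHTS format, multiple compound concentrations. Buffer 50 mM HEPES pH 7.5/0.01% Tween-20; 200 nM KDM5BΔAP final; 10 min compound preincubation; substrate-mix levels 12.5 µM peptide, 25 µM α-KG, 0.25 mM NAD⁺; 30 min RT; ΔRFU.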
Of the large screens only hits and unclear results are named; the others gave an inactive call; ! = a repeat was not active. The list is not random: actives were taken first. Their share in the collection is about 2.8%. Unless noted, the call rests on the fitted dose curve; in most records, active means well fitted curve in the direction sought with a large enough effect; inconclusive means small, poorly fitted or top-dose-only effect, or another doubt; inactive means no such curve, though single readings can be large; an effect the other way counts as inactive or inconclusive.

c1ccc(-c2nc3ccncc3[nH]2)nc1	KDM5B inhibitor 126µM!
Oc1ccccc1CN1CCNc2cc(-c3ccccc3)ncc2C1	SNCA viab count inconclusive, KDM5B inhibitor inconclusive
Cc1cc(C(C)(C)C)ccc1OCC(O)Cn1nc(-c2cccs2)oc1=O (configuration not stated)	none (no result: SNCA expr inh, IP6K1 inh, SNCA viab count)
COc1ccc(CC(=O)N2CCN(c3nc4ncccc4o3)CC2)cc1	KDM5B inhibitor inconclusive
COc1ncc(-c2ccc3ncn(-c4ccc(F)cc4F)c(=O)c3n2)cn1	KDM5B inhibitor 40µM
COc1ccc(OC)c(C2=NOC(C(=O)O)C2)c1 (configuration not stated)	KDM5B inhibitor 28µM
CN1CCC2(C1)CN(Cc1ccccc1)c1ccc(C(=O)NC3COC3)cc12 (configuration not stated)	KDM5B inhibitor 40µM
O=C(CCS(=O)CCC(=O)NCCc1ccccc1)NCCc1ccccc1	none (no result: SNCA expr inh, IP6K1 inh, SNCA viab count)
CCc1nn(-c2ccccc2)c(Oc2ccccc2F)c1CCC(=O)NCCOC	SNCA viab count inconclusive
O=C(c1ccccc1)N1CCn2c(nn(-c3ccc(C(F)(F)F)cc3)c2=O)C1	KDM5B inhibitor inconclusive
O=C(CCn1ccnc1)N1CCC(c2nc(CCOc3ccc(F)cc3)no2)C1 (configuration not stated)	none
O=C1NC2(CCCN(Cc3ccsc3)C2)COc2ccccc21 (configuration not stated)	KDM5B inhibitor inconclusive
CCCCNC(=O)Cc1csc2nc(C)c(-c3cc(C)n(-c4cccc(Cl)c4)n3)c(=O)n12	KDM5B inhibitor inconclusive
COCCOc1cc(NC(=O)c2n[nH]c(=O)c3ccccc23)ccc1OC	none (no result: SNCA expr inh, IP6K1 inh, SNCA viab count)
Cc1[nH]cnc1CN1CCNc2cc(-c3ccccc3)ncc2C1	SNCA expr inh inconclusive, KDM5B inhibitor 32µM
Cc1noc(-c2ccccc2OC2CCN(S(C)(=O)=O)C2)n1 (configuration not stated)	SNCA expr inh inconclusive, KDM5B inhibitor 22µM
C#CCN(C)C(=O)CC1COc2ccc(C(=O)NCCOC)cc2N1C (configuration not stated)	KDM5B inhibitor 31.6µM
COCCNC(=O)c1ccc2c(c1)N(C)C(CC(=O)N(C)C(C)C)CO2 (configuration not stated)	KDM5B inhibitor 28.2µM
O=C(NCc1ccc(F)cc1)c1nc2sccn2c1-c1cccc(C(F)(F)F)c1	none (no result: KDM5B inhibitor)
COc1cccc(-c2ccc(C(=O)N3CCC(C(=O)N4CCCCC4)CC3)cc2)c1	none (no result: KDM5B inhibitor)
CC(C)NC(=O)N1CCC2(CC1)CN(C(=O)c1ccnc(N)c1)Cc1ccccc1O2	KDM5B inhibitor 79µM
O=C(Nc1ccc2c(c1)CN(Cc1ccc3c(c1)OCO3)C(=O)CO2)c1ccc(F)cc1	none
COc1ccc(-c2noc(C3CC(=O)N(c4ccccc4)C3)n2)c(OC)c1 (configuration not stated)	none
COc1ccc(OC)c(NC(=O)C2CC(=O)N(c3n[nH]c4cccc(F)c34)C2)c1 (configuration not stated)	KDM5B inhibitor 31.6µM
O=C(Nc1cccc(F)c1)N1Cc2[nH]cnc2C[C@H]1c1nc(-c2ccccc2)no1	KDM5B inhibitor 28.2µM
O=C1CC(c2ccccc2)N(C(=O)CNC(=O)c2[nH]nc3c2CCc2ccccc2-3)CCCCCCN1 (configuration not stated)	none
COc1ccc(OC)c(C2CCCN2C(=O)Cn2cccnc2=O)c1 (configuration not stated)	none (no result: SNCA expr inh, IP6K1 inh, SNCA viab count)
COc1ccc(-c2cc(C(=O)NCc3c(C)cc(C)[nH]c3=O)c3c(c2)N(C)CCO3)cn1	KDM5B inhibitor 35µM
Cc1ccc(NC(=O)C2CC(=O)N(c3n[nH]c4cccc(F)c34)C2)c(C)c1 (configuration not stated)	KDM5B inhibitor 22.4µM
COc1ccccc1C(=O)N1CCn2c(nn(-c3ccc(C(F)(F)F)cc3)c2=O)C1	SNCA expr inh inconclusive, KDM5B inhibitor 79µM
CN(C)CCOc1ccccc1-c1ccc(C#N)cc1	KDM5B inhibitor 32µM
O=C(NCC(F)(F)F)c1ccc2c(c1)C1(CCN(CC3CC3)C1)CN2Cc1ccccc1 (configuration not stated)	KDM5B inhibitor 20µM
Cc1ccc(-c2cn3c(n2)CO[C@@H](CNS(C)(=O)=O)C3)cc1	KDM5B inhibitor 40µM
CC(C)NC(=O)c1nc(-c2ccc(F)cc2)c2ccccn12	KDM5B inhibitor 35µM
CC(C)CCN1CCCCCCNC(=O)[C@@H]2CCC[C@@H]21	KDM5B inhibitor 10µM
CC(Cc1ccncc1)Nc1nccc(-c2cnn(-c3ccccc3)c2)n1 (configuration not stated)	KDM5B inhibitor 32µM
CNC(=O)CCn1ncc2cc(OCc3ccccc3-c3cccc(C)c3)ccc21	SNCA viab count inconclusive, KDM5B inhibitor 35µM
Cc1occc1-c1nc2ncccc2[nH]1	KDM5B inhibitor 32µM
CC(C)(C)N1CC(C(=O)NCCCc2ccc(Cl)cc2)CC1=O (configuration not stated)	none
c1ccc(OCCNc2nc(-c3cccnc3)nc3ccccc23)cc1	none (no result: SNCA expr inh, IP6K1 inh, SNCA viab count)
CS(=O)(=O)Nc1cc(-c2noc([C@@H]3CCCN3Cc3ccccc3)n2)ccn1	KDM5B inhibitor inconclusive
CC(C)(C)COC(=O)N1C[C@@H](CO)[C@@H]2Oc3c(F)cccc3[C@@H]21	none (no result: SNCA expr inh, SNCA viab count, KDM5B inhibitor)
c1ccc(CCN2CCNc3cc(-c4cn[nH]c4)ncc3C2)cc1	SNCA viab count inconclusive, KDM5B inhibitor inconclusive
Cc1nn(C)c2sc(C(=O)NCc3ccc(C(=O)O)cc3)cc12	none (no result: SNCA expr inh, IP6K1 inh, SNCA viab count)
Fc1cc(F)cc(Cc2nc3nccc(-c4cccs4)n3n2)c1	KDM5B inhibitor 25µM
O=C(Nc1cccc(F)c1)N1Cc2[nH]cnc2C[C@H]1c1nc(-c2ccc3c(c2)OCO3)no1	SNCA expr inh inconclusive, KDM5B inhibitor inconclusive
COc1ccc(-c2nc3c(c(=O)[nH]2)CCN(C(=O)Cc2ccsc2)C3)cc1	SNCA viab count inconclusive, KDM5B inhibitor inconclusive
Cn1cc2c3c(cccc31)CN(C(=O)CC(C)(C)C)CC2	KDM5B inhibitor 32µM
COc1ccc(Cl)cc1-c1ncc2c(n1)OCCN(c1ccccc1)C2=O	KDM5B inhibitor 28µM
Cc1ccc(-n2nc3n(c2=O)CCN(C(=O)c2ccc(Cl)nc2)C3)cc1	KDM5B inhibitor 25µM
CCOc1ccc(CC(=O)Nc2ccc(-c3nnc4n3CCCC4)cc2)cc1	none
CN1CC(=O)N(C2CCCNC2)Cc2c(NCCOc3ccccc3)ncnc21 (configuration not stated)	KDM5B inhibitor 44.7µM
COc1cc(OC)c(C(=O)N[C@H]2COC[C@H]2Cc2cc(C)no2)cc1OC	KDM5B inhibitor 20µM
Cc1noc(-c2cccn3c(CNC(=O)c4cccc(N(C)C)c4)nnc23)n1	KDM5B inhibitor inconclusive
CC(NC(=O)CCc1ncc(-c2ccc(F)cc2)o1)c1ccc2c(c1)NC(=O)CO2 (configuration not stated)	none (no result: SNCA expr inh, IP6K1 inh, SNCA viab count)
O=C(NC1CCN(c2cc(-c3cccs3)[nH]n2)C1)c1cccc(Br)c1 (configuration not stated)	SNCA expr inh inconclusive, SNCA viab count inconclusive, KDM5B inhibitor 7.9µM
